These results are taken from ChEMBL document CHEMBL1961873, “Compounds: GSK PKIS; Assays: Nanosyn kinase panel” (2012).

The structures appear in SMILES notation.

The target in experiment [1] is Serine/threonine-protein kinase PAK 6 (Homo sapiens) (UniProt Q9NQU5). As to conditions: at 1 µM.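 Note: values are mean percent inhibition of PAK6 kinase.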
Experiment [2] deals with Tyrosine-protein kinase ABL1 (Homo sapiens), P00519 [E255K]. The following applies: at 0.1 µM.
For experiment [3] the test system is unchanged. The following applies: at 1 µM.
For experiment [4], the system named is Tyrosine-protein kinase ABL1 (Homo sapiens), P00519 [H396P]. As to conditions: at 0.1 µM.
For experiment [5] the test system is unchanged. As to conditions: at 1 µM.
The subject of experiment [6] is Tyrosine-protein kinase ABL1 (Homo sapiens), P00519 [M351T]. The following applies: at 0.1 µM.
Experiment [7] shares this test system. The following applies: at 1 µM.
The subject of experiment [8] is Tyrosine-protein kinase ABL1 (Homo sapiens), P00519 [Q252H]. The following applies: at 0.1 µM.
The test system is the same in experiment [9]. The following applies: at 1 µM.
Experiment [10] deals with Tyrosine-protein kinase ABL1 (Homo sapiens), P00519 [T315I]. As to conditions: at 0.1 µM.

Chain of Serine/threonine-protein kinase PAK 6 (Homo sapiens) (Q9NQU5 whole entry, looked up): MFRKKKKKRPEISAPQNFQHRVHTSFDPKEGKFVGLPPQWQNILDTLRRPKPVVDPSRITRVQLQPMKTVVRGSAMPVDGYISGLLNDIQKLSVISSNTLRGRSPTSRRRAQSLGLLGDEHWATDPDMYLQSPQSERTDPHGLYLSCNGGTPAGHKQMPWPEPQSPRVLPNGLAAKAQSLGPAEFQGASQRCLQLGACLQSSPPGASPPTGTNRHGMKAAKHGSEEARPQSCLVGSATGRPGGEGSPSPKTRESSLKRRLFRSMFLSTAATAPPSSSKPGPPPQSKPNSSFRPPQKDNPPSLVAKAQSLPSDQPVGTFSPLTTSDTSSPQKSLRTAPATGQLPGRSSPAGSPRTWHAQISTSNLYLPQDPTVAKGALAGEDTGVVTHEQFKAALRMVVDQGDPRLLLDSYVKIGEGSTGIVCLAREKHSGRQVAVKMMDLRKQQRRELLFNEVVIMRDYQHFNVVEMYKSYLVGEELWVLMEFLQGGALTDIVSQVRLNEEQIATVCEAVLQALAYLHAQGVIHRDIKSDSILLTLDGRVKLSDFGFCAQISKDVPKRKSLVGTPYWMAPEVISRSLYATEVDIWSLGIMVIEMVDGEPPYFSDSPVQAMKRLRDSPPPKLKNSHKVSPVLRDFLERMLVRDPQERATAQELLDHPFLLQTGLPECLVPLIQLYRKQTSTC

A word on the inhibition: it is the drop in the measured response relative to a control, in per cent. Take `Cc1c2ccc(N(C)c3ccnc(Nc4cccc(S(N)(=O)=O)c4)n3)cc2nn1C`: the inhibition in experiment [1] is -6.14%; in experiment [2], 19.6%; in [3] it was 67.6%; in experiment [4] it was 37.9%; in experiment [5] it was 81.6%; in experiment [6], 39.5%. The inhibition was determined as 84.8% in experiment [7], 42.9% in experiment [8], 83.6% in [9] and 11.3% in [10].
As to `CNC(=O)c1ncccc1Nc1nc(Nc2cc3c(cc2OC)CCCN3C(=O)CN(C)C)nc2[nH]ccc12`, the inhibition is 3.38% in experiment [1]; 2.91% in experiment [2]; 2.97% in [3]; 2.6% in experiment [4]; 2.23% in experiment [5]; 1.84% in [6]. The inhibition in experiment [7] was found to be 0.31%; in [8], 3.06%; in experiment [9], 3.95%; in [10] it was 3.72%.
For the molecule `CNC(=O)c1sc(-n2cnc3cc(OC)c(OC)cc32)cc1OCc1ccccc1C(F)(F)F`, the inhibition in experiment [1] is -4.28%; in experiment [2], 1.88%; in experiment [3] it was 9.07%; in experiment [4], 3.16%; in [5], 10.5%; in experiment [6] it was 0.2%. Further, the inhibition in experiment [7] amounted to 6.66%; in experiment [8], 4.26%; in experiment [9] it was 7.88%; in experiment [10] it was 1.96%.
As to `O=C(Nc1n[nH]c2nnc(-c3cccnc3)cc12)C1CC1`, the inhibition in experiment [1] is -4.92%; in [2], -1.11%; in [3] it was 1.39%; in [4], 0.14%; in experiment [5], 3.4%; in experiment [6], 2.2%. In addition, the inhibition in experiment [7] was 3.78%; in experiment [8] it was 0.59%; in experiment [9], 2.57%; in experiment [10] it was -0.5%.
For the molecule `CC1(C)CC(n2cnc(-c3ccc(F)cc3)c2-c2ccnc(N)n2)CC(C)(C)N1`, the inhibition in experiment [1] is -4.18%; in [2], 1.94%; in [3], 2.09%; in experiment [4], 0.18%; in experiment [5] it was 0.59%; in experiment [6], 2.43%. For the same molecule, the inhibition came out at 0.27% in experiment [7], 0.65% in experiment [8], 0.31% in [9] and 1.92% in experiment [10].
For the molecule `COc1ccc(-c2nn3ncccc3c2-c2ccnc(Nc3ccc(F)c(F)c3)n2)cc1`, the inhibition in experiment [1] was -1.89%; in experiment [2] it was 3.61%; in experiment [3] it was 10.3%; in [4], 4.57%; in experiment [5], 22.8%; in [6] it was 17%. The inhibition in experiment [7] turned out to be 58.1%; in experiment [8], 12.2%; in experiment [9], 47.4%; in experiment [10] it was 5.18%.
As to `CC(C)c1ccc(-c2cc(-c3c[nH]nc3-c3ccccn3)ccn2)cc1`, the inhibition is -0.86% in [1]; 2.44% in experiment [2]; 17.2% in experiment [3]; 7.55% in experiment [4]; 40.1% in experiment [5]; 5.28% in experiment [6]. For the same molecule, the inhibition in [7] amounted to 38.5%; in experiment [8], 3.86%; in experiment [9], 21.4%; in [10] it was 1.9%.
As for `CC1=C(C(=O)Nc2ccc3[nH]nc(C)c3c2)C(c2ccc(C(F)(F)F)cc2)CC(=O)N1` (stereo not given), the inhibition turned out to be 6.01% in experiment [1]; 2.57% in experiment [2]; 3.48% in experiment [3]; 4.06% in [4]; 4.03% in experiment [5]; 1.49% in experiment [6]. Also, the inhibition was 4.65% in [7], 4.49% in [8], 3.3% in experiment [9] and 3.82% in [10].
As for `CNC(=O)c1cncc(/C=C/c2ccccc2C)c1`, the inhibition in experiment [1] amounted to 12%; in experiment [2], 4.47%; in experiment [3] it was 16.5%; in experiment [4], 6.03%; in [5] it was 28.8%; in [6], 6.13%. Further, the inhibition in experiment [7] was determined as 22.7%; in experiment [8] it was 5.28%; in [9], 19.3%; in [10], 1.47%.
Regarding `Cc1ccc(-c2cc3c(NC(=O)C4CC4)ncnc3o2)cc1`, the inhibition is 1.82% in experiment [1]; 5.52% in experiment [2]; 18.3% in [3]; 5.91% in [4]; 24.2% in [5]; 3.97% in [6]. The inhibition in experiment [7] stood at 22.8%; in [8] it was 6.11%; in [9] it was 23.7%; in experiment [10], 4.71%.
In the case of `COc1cc(Nc2ncc(-c3ccccc3)o2)cc(OC)c1`, the inhibition was -4.99% in experiment [1]; 5.8% in [2]; 23.1% in experiment [3]; 9.34% in [4]; 39.7% in experiment [5]; 8.13% in experiment [6]. Besides, the inhibition in experiment [7] was found to be 41.1%; in [8], 9.25%; in experiment [9] it was 33.6%; in [10] it was 4.18%.
As to `O=C(O[C@H]1CN[C@H](C#Cc2cc3ncnc(Nc4ccc5c(cnn5Cc5ccccc5)c4)c3s2)C1)N1CCOCC1`, the inhibition in experiment [1] was 0.8%; in experiment [2] it was 0.73%; in experiment [3] it was 0.29%; in experiment [4], -0.26%; in experiment [5], 1.3%; in experiment [6], 2.14%. Also, the inhibition in [7] was -0.2%; in experiment [8], 0.53%; in experiment [9], 0.83%; in experiment [10], -1.97%.
As to `CS(=O)(=O)CCNCc1ccc(-c2ccc3ncnc(Nc4ccc(OCc5cccc(C(F)(F)F)c5)cc4)c3c2)o1`, the inhibition is -8.87% in [1]; 0.33% in [2]; 2.52% in experiment [3]; 3.55% in [4]; 4.29% in experiment [5]; -0.21% in [6]. Also, the inhibition turned out to be 1.37% in [7], 3.36% in experiment [8], 4.5% in [9] and 1.82% in experiment [10].
As to `COc1ccc(Nc2ncc(-c3ccccc3)o2)cc1OC`, the inhibition was -2.99% in experiment [1]; 4.59% in [2]; 32.7% in experiment [3]; 10.7% in experiment [4]; 53.6% in experiment [5]; 10.2% in [6]. Further, the inhibition amounted to 56.2% in [7], 7.95% in experiment [8], 44.7% in experiment [9] and 1.08% in experiment [10].
Consider `CN(C)CCNC(=O)Nc1ccc(N(C)c2ccnc(Nc3ccc(CS(C)(=O)=O)cc3)n2)cc1`, for which the inhibition in experiment [1] is -1.22%; in [2], 2.92%; in [3], 10.2%; in [4] it was 5.45%; in experiment [5] it was 12.3%; in experiment [6], 4.48%. In addition, the inhibition in [7] is 15.1%; in experiment [8] it was 5.59%; in experiment [9], 17.4%; in [10], 4.39%.
